# Sfp PPTase inh = blocks B. subtilis Sfp PPTase activity | AID 1490 | Q9F4F7 | actives 3.5% (n = 310,000) | Potency, µM, inactives show largest response in the series, negative = inhibition, hits mostly inhibitors | Biochemical Sfp PPTase activity, qHTS;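 note: the enzyme is Sfp with the accession as filed and its product quenches rhodamine fluorescence; 0% = enzyme reaction without inhibitor and -100% = no enzyme wells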
#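 Step 1, compound plus 15 nM Sfp-PPTase, 15 min, room temperature. Step 2, add rhodamine-CoA (5 uM) and BHQ-2-YbbR (12.5 uM). Step 3, read 525/598 nm fluorescence at 0 and 30 min.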
# ALOX12 inh = inhibitors of human 12S-lipoxygenase ALOX12; purified 12hLO, xylenol orange hydroperoxide absorbance; Potency, µM (top dose mostly 108 µM), for the others: at the highest dose activity change, negative = inhibition, usual class: inhibitors; actives 1.1% (n = 580,000); note: % is set by controls: 0 for no effect and ±100 for the full control effect
#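 Hydroperoxide product was detected by ferrous iron/xylenol orange as the 573 to 405 nm absorbance ratio. Arachidonic acid at 40 uM (final) was turned over for 30 min at room temperature by 150 nM human 12hLO, pH 7.0 Hepes buffer, after 15 min compound preincubation.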
# Glioma ERSR ind = inducers of ER stress response in human glioma cells; U87-MG GRP78 promoter luciferase reporter, 16 h; Potency, µM, without a hit: at the highest dose activation, actives largely listed as activators; actives 0.02% (n = 420,000); note: series mostly up to about 76 µM; % of control where 0% means no effect; nearly all actives have a fitted effect of over 35% in size
#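 Stably transfected U87-MG human glioma cells carrying a GRP78-based luminescent sensor were seeded at 1000 cells/well, pin-dosed with compounds and incubated 16 h. Luciferase reagent was then added, and end-point luminescence was read after 10 min at room temperature.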
# G9a inh = blocks human histone lysine methyltransferase G9a | Q96KQ7 | G9a H3K9 monomethylation, AlphaScreen, 2 h | Potency, µM (titrated, usually from 102 µM), for the others: at the highest dose activity, negative = inhibition, actives largely listed as inhibitors | actives 8.8% (n = 350,000); note: % is set by controls: 0 for no effect and ±100 for the full control effect; nearly all actives have a fitted effect of over 75% in size
# Target sequence (Q96KQ7 913-1193 limits assumed): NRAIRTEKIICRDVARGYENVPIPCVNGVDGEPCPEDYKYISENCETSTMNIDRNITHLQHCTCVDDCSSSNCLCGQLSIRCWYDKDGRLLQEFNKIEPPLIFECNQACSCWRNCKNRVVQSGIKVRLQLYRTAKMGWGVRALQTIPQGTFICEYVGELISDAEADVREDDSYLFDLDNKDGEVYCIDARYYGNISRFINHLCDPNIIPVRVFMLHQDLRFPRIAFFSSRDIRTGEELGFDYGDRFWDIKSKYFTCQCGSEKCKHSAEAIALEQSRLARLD
#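 G9a (20 nM) was preincubated 15 min with compound, then reacted 2 h at room temperature with 500 nM biotin-H3K9 peptide and 20 µM SAM. Monomethyl-H3K9 detected by AlphaScreen using anti-H3K9me1 antibody.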
# VDR inhibitor = inhibitors of human vitamin D receptor; actives 0.93% (n = 400,000); VDR-SRC2-3 peptide fluorescence polarization, 2 h; P11473; AID 504847; Potency, µM, for the others: max response, negative = inhibition, most hits filed as inhibitors; note: % is set by controls: 0 for no effect and ±100 for the full control effect
# Target sequence (P11473 whole entry, looked up): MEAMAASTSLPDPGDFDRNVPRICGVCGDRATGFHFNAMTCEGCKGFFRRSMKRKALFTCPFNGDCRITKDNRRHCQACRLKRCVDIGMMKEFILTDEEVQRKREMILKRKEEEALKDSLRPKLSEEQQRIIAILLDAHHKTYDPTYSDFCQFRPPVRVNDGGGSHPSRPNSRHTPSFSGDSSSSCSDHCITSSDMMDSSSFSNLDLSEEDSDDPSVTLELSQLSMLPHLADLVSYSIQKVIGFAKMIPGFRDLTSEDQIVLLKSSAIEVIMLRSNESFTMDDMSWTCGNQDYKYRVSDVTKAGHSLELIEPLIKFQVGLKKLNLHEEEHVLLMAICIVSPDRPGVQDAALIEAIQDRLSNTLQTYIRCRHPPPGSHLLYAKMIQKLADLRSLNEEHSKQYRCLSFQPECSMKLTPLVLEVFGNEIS
#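 Compounds are added to VDR with labelled SRC2-3 coactivator peptide and held 2 h at room temperature. Inhibition of the VDR–peptide interaction is then read as a change in fluorescence polarization.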
# Numbers without * were called inactive; ? = inconclusive; . = no result shown; ! = a repeat was not active; [ ] = dose if it differs, or a comment. Shown is part of a subset that was picked to be rich in hits. Calls come from the whole dose curve; as a rule, active = well fitted curve in the direction sought with a large enough effect; inconclusive = small, poorly fitted or top-dose-only effect, or another doubt; inactive = no such curve, though single readings can be large; an effect the other way counts as inactive or inconclusive. Potency is the fitted concentration of half-maximal effect.
SMILES,Sfp PPTase inh,ALOX12 inh,Glioma ERSR ind,G9a inh,VDR inhibitor
OC[C@H]1OC([S-])[C@H](O)[C@@H](O)[C@H]1O.[Au+] (some centres undefined),.,-1%,.,.,.
COc1ccc(NC(=O)CSc2nc3c(cnn3-c3ccccc3)c(=O)[nH]2)c(OC)c1,.,-9%,.,.,.
CN(C)Cc1cc(O)c(CN(C)C)cc1O,25µM*,?,-3%,1.4µM*,?
CCC(=O)NCCSCc1cccs1,.,-4%,.,.,.
COc1ccc(CNc2ncc(-c3ccccc3)n2C)cc1,?,?,2%,-2%[0.501 µM],-5%
Cc1cc(C)nc(Sc2ncnc(N)c2[N+](=O)[O-])n1,50µM*,-6%,-16%,-5%[12.7 µM],-10%
COc1cccc(C(Nc2ccccn2)c2oc(CO)cc(=O)c2O)c1 (centres undefined),4.5µM*,-8%,-1%,1.3µM*,?
O=C(c1cccc2ccccc12)N1CCN(Cc2c[nH]c3ccccc23)CC1,.,1µM*,.,.,.
COc1cc([N+](=O)[O-])ccc1N,5%,?,-3%,?,-5%
O=C(/C=C/c1ccc(Cl)cc1Cl)N[C@@H]1C[C@H]2CC[C@@H]1C2,.,-12%,.,.,.
CC(=O)Nc1ccc(C2=NNC(=NCC3CCCO3)SC2)cc1 (centres undefined),40µM*,-7%,-5%,14µM*,?
CC(C(=O)Nc1cc(Cl)cc(Cl)c1)N1CCN(c2ccc(O)cc2)CC1 (centres undefined),.,20µM*,.,.,.
COc1cc(NC(=S)N2CCN(C(=O)c3ccco3)CC2)c(OC)cc1Cl,56µM*,-15%,-5%,?,?
O=C(O)C1(c2ccc(Cl)cc2)CCOCC1,.,0%,.,.,.
CCOc1ccccc1-c1c2cc(O)c(=O)cc-2oc2cc(O)c(O)cc12,32µM*,.,-7%,10µM*,?
COc1ccccc1-c1noc(CSc2nc(C3CC3)n(-c3ccccc3)n2)n1,.,3%,.,.,.
COc1cc(C(=O)Nc2ccc(S(=O)(=O)Nc3nccc(C)n3)cc2)cc(OC)c1OC,13%,1%,32µM*,-18%[12.7 µM],-1%
COc1ccc(CN2CC3=C(C2=O)C(c2ccc(C)cc2)NC(=O)N3)cc1 (centres undefined),.,-7%,.,.,.
CC(C)c1nc2c(c(-c3ccc(O)cc3)n1)CN(Cc1ccc(C(F)(F)F)cc1)CC2,.,-12%,.,.,.
COc1ccc(N2CCN(C3CC(=O)N(C)C3=O)CC2)cc1 (centres undefined),17%,2%,-2%,?,11%
CCC(=O)N1CCCC1Cc1ccccc1 (centres undefined),.,16%,.,.,.
O=C(O)COc1ccccc1/C=N/NC(=O)c1ccncc1,50µM*,.,-5%,5%[12.7 µM],8%
O=C(NCc1ccccc1)c1csc(N2CCN(c3ccc(Cl)cc3)CC2)n1,.,28%,.,.,.
Cc1ccccc1-c1ccc2ncnc(N3CCNCC3)c2c1,0%,?,-2%,3%[0.501 µM],50µM*
Nc1nc(-c2ccccc2)c(-c2ccccc2)s1,-15%,?,2%,40µM*,?
SMILES,Sfp PPTase inh,ALOX12 inh,Glioma ERSR ind,G9a inh,VDR inhibitor
O=C(Cc1cccs1)Nc1c(NCC2CCCCC2)c2ccccc2oc1=O,.,-26%,.,.,.
N#C/C(=C\c1ccccc1)C(=O)N1CCN(c2ccccc2F)CC1,-2%,-10%,-4%,-8%,45µM*
COC(=O)CSc1nc2sc3c(c2c(=O)n1-c1ccc(OC)cc1)CCN(C)C3,-2%,-20%,-4%,12%,21%
C/C(=N\NC(=S)NC(C)C)c1ccccc1,-3%,?,0%,38%[12.7 µM],-23%
CCCn1cc(C2CCN(S(=O)(=O)c3c(C)c(C)cc(C)c3C)CC2)c2ccccc21,.,5%,.,.,.
CCSc1ccccc1C(=O)Nc1cc(OC)c(OC)c(OC)c1,16µM*,?,0%,3.5µM*,-12%
CCc1ccccc1NC(=O)c1cnn2c(C(F)(F)F)cc(-c3ccc(OC)c(OC)c3)nc12,.,-4%,-2%,-43%[59 µM],9%
O=C(NC(=S)Nc1ccccc1[N+](=O)[O-])c1ccco1,56µM*,?,7%,?,2%
COc1ccc(/C(C)=N/Nc2nc(C)cc(-c3ccccc3)n2)cc1,.,0%,-2%,.,3%
CCCCn1c(O)c(N=NC(=O)c2ccco2)c2ccccc21,-5%,-18%,1%,-6%[59 µM],50µM*
Cc1oc(-c2ccccc2)nc1C(=O)NCC(c1ccccc1)N1CCCC1 (centres undefined),.,3%,.,.,.
C=CCN(CC=C)S(=O)(=O)c1ccc(NC(=S)NC(=O)c2ccc(-c3ccccc3)cc2)cc1,?,3.2µM*,-6%,-30%[2.33 µM],14%
C=CCNc1oc(-c2ccc(COc3cccc(C)c3)o2)nc1C#N,.,8%,.,.,.
O=C(NC1(C(F)(F)F)N=C(c2ccccc2)N(Cc2ccco2)C1=O)c1cccs1 (centres undefined),.,-22%,.,.,.
CCCC(C(=O)NCc1ccccn1)c1ccccc1 (centres undefined),.,20%,.,.,.
Cc1cc(NN)nc2ccc(Cl)cc12,11µM*,?,3%,14µM*,11%
CC(C)C(=O)N1Cc2ccccc2CC2(CCCCN2C)C1 (centres undefined),.,9%[6.33 µM],.,.,.
C[C@H](NC[C@H](O)CP(=O)(O)Cc1ccccc1)c1ccc(Cl)c(Cl)c1,89µM*!,20µM*!,-3%,-5%[59 µM],0%
CCOc1ccc(NCc2nnc(SCc3ccc(Cl)cc3)n2-c2ccccc2)cc1,14%,-14%,-2%,25µM*,?
CC1=CCc2c(cc3oc(C)cc(=O)c3c2O)OC1,-9%,.,-2%,-39%[2.33 µM],-20%
Cc1c(NC2=C(Cl)C(=O)N(c3ccccc3Cl)C2=O)c(=O)n(-c2ccccc2)n1C,50µM*,?,0%,40µM*,-24%
N#Cc1ccc2sn(-c3ccccc3)c(=O)c2c1,.,0.35µM*,3%,.,.
CN(Cc1ccccc1Cl)C(=O)Cn1c(=O)c2c(ncn2C)n(C)c1=O,.,11%,.,.,.
CCCCn1c(N)c(N(CC(C)C)C(=O)Cc2ccc3c(c2)OCCO3)c(=O)[nH]c1=O,.,?,0%,50µM*,7%
O=S(Cc1ccc(F)cc1)Cc1cccc(C(F)(F)F)c1 (centres undefined),.,-11%,.,.,.
C=CCOc1ccc(C2C(C(=O)c3cccs3)=C(O)C(=O)N2c2nnc(C)s2)cc1 (centres undefined),.,?,?,.,-16%
CC(CNC(=O)C1CCCC1)NC(=O)C1CCCC1 (centres undefined),.,-5%,.,.,.
CC(C)COc1ccc(/C=C(/C#N)c2nc3ccccc3[nH]2)cc1,.,47%,.,.,.
